Results on 40 compounds are retold here after PubChem BioAssay (NCI).

This is part of a sample that, as a whole, favours compounds with a hit. Of some 83,000 tested, about 20% had one in any assay.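 Method: cells in 96-well plates; compound added at one concentration; 48 h incubation; percent growth measured; values under 10 scored active.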 The source made the active and inactive calls.

The assay relates to T-47D breast. Description: NCI-60 one-dose screen, 48 h (100 = growth as untreated, 0 = no growth, -100 = all killed). The settings on record: 10 µM unless noted. As to the method: Growth inhibition of the T-47D human tumor cell line is measured as a screen for anti-cancer activity. Cells are grown in 96 well plates and exposed to the test compound for 48 hours. Compounds are tested at a single concentration, which is 10^-5 M for most compounds. The reported endpoint is percent growth (GI% or GIPRCNT), where numbers from 0 - 100% represent growth inhibition, and numbers from -100% - 0 represent cell death. For example, a value of 40 represents 60% growth inhibition. A value of 0 means no net growth occurred over the course of the experiment. A value of -40 indicates 40% of cells at the beginning of the experiment died by the end of the experiment. A value of -100 means all cells are dead at the end of the experiment.
NCI-60 Human Tumor Cell Lines Screen was performed using the standard one-dose NCI protocol, which is described in more detail at https://dtp.cancer.gov/discovery_development/nci-60/default.htm.
Compounds with GIPRCNT values below 10 were considered active. Activity score was based on GIPRCNT using the following formula: […]
Score is 0 for GIPRCNT values of 100 or above, 50 for GIPRCNT values of 0, and 100 for GIPRCNT values of -100.
In the case of `CCCCCCCCCCCCCC(=S)NCCCC[C@H](NC(=O)OCc1ccccc1)C(=O)Nc1ccccc1`, the growth was 43.5% (inactive).

In the case of `O=C(O)c1cn(-c2ccccc2)nc1-c1ccc(O)cc1`, the growth was 101% (inactive).

With `Cc1nc2n[nH]c(N)c2nc1C`, the growth is 101% (inactive).

In the case of `CN(C)CCOc1nc2c3cccnc3cc(-c3cccc(Cl)c3)c2c2ncccc12`, the growth is 20.1% (inactive).

As for `CCn1c(CN2CCN(Cc3ccccc3)CC2)nc2cc(NC(=O)c3cccs3)ccc21`, the growth was -62.5% (active).

`CCOCC(O)(c1ccc(Cl)cc1)c1ccc(Cl)cc1`: the growth is 98.5% (inactive).

With `COc1ccc(/C=C/C(=O)c2ccc(NC(=O)CSc3nnc(-c4ccc(OC)cc4)n3-c3ccccc3)cc2)cc1`, the growth is 92.9% (inactive).

Regarding `Oc1c(C(c2ccc(F)cc2)N2CCCCC2)ccc2cncnc12` (stereo not given), the growth was 5.62% (active).

Consider `O=NN(CC(=O)NNc1ccccc1)CC(=O)NNc1ccccc1`, for which the growth was 46.6% (inactive).

With `CC1C2CCC(C2)C1COCCOCCO` (stereo not given), the growth is 98.7% (inactive).

For the compound `Cc1ccc(/C=C/C(=N/N=C(N)N)c2ccccc2)cc1`, the growth is 40.9% (inactive).

Regarding `CC[C@H](Nc1nc(C)nc(N)c1C#N)c1nc2cccc(NCc3ccc(C(=O)NO)cc3)c2c(=O)n1-c1ccccc1`, the growth is 0.805% (active).

Regarding `COc1ccc(/C=C/C(=O)c2ccc(NC(=O)CSc3nnc(-c4ccc(Cl)cc4)n3-c3ccccc3)cc2)cc1`, the growth is 77.2% (inactive).

`CNCc1ccccc1CN(CC(=O)Nc1ccc2c(c1)CC1(C2)C(=O)Nc2ncccc21)C(=O)C(C)(C)C` (stereo not given): the growth was 94.1% (inactive).

Turning to `F`, the growth is 18.2% [6.87 mM] (inactive).

Consider `Nc1nc(N)c2c(n1)NC(c1sc(Cl)nc1Cl)CC(c1ccccc1)=N2` (stereo not given), for which the growth was 43.6% (inactive).

For `O=C(Nc1ccc(Br)cc1)Nc1ccccc1Cl`, the growth is 74.9% (inactive).

Consider `N=c1n(Cc2ccccc2)c(N)cc(=O)n1Cc1ccccc1`, for which the growth is 26.7% (inactive).

`CC(OC(=O)Nc1cccc(Cl)c1)C(=O)O` (stereo not given): the growth is 93.2% (inactive).

For the compound `Nc1nc(N)c2cc(Sc3ccc(Cl)cc3)ccc2n1`, the growth was 56.4% (inactive).

Turning to `C=C(C)C1CCC2(C(=O)O)CCC3(C)C(CCC4C5(C)CCC(O)C(C)(C)C5CCC43C)C12` (stereo not given), the growth was -1.03% (active).

On to `CC(=O)Nc1ccc(Cl)cc1Cl`, for which the growth was 103% (inactive).

Take `COc1ccc2[nH]cc(C(c3ccc(Cl)cc3)N3CCCC3)c2c1` (stereo not given): the growth is 74% (inactive).

As to `ClCc1cccc(CSc2ncnc3c2ncn3Cc2cccc(CCl)c2)c1`, the growth was -64.7% (active).

On to `COc1ccc(C(=O)/C=C/c2cn(-c3ccccc3)nc2-c2cccc(Nc3ccnc4cc(Cl)ccc34)c2)cc1`, for which the growth was 97.1% (inactive).

Take `C[C@@H]1C[C@H](N)C[C@H](c2ccncc2NC(=O)c2ccc(F)c(-c3c(F)cccc3F)n2)C1`: the growth was 4.14% (active).

As to `CCCCCCCCCCCC1=NC(C)(C)CN1C(C)(C)CO`, the growth is 45.3% (inactive).

Consider `CCCc1n(Cc2ccc3ccccc3c2)c2ccccc2[n+]1Cc1ccc2ccccc2c1`, for which the growth is -9.39% (active).

Take `CCCCN(CCCC)CCC(O)c1cc2ccc(C(F)(F)F)cc2c2cc(C(F)(F)F)ccc12` (stereo not given): the growth was 52.1% (inactive).

Turning to `CSC1=NC(=Nc2c(C)cccc2C)C2(CCC(C(C)(C)C)CC2)N1c1ccc(Cl)cc1` (stereo not given), the growth was 89.9% (inactive).

For `COc1ccc2[nH]cc(/C=C3\C(=O)Nc4ccccc43)c2c1`, the growth is 36.6% (inactive).

Take `CCCNC(=S)N/N=C(\C)c1ccccn1`: the growth is 37.2% (inactive).

As for `CCNS(=O)(=O)c1ccc(C)cc1`, the growth was 106% (inactive).

Turning to `O=C1CC2(O)CSc3nc(=O)cc(n32)N1` (stereo not given), the growth is 104% (inactive).

As for `CCCCn1c(-c2ccc(F)cc2)nc2cc(OC)c(OC)cc2c1=O`, the growth was 89.1% (inactive).

As to `CCN(CC)CCCC(C)Nc1cnc(C(=O)Nc2cc(C)cc3cccnc23)cn1` (stereo not given), the growth is 32.6% (inactive).

`CCCC(CCC)NCC(O)c1cc(-c2ccc(C(F)(F)F)cc2)nc(C(F)(F)F)c1` (stereo not given): the growth is -80.5% (active).

`COc1ccc(C2=NN(C=O)C(c3ccc(OS(=O)(=O)c4ccc(C)cc4)c(OC)c3)C2)cc1` (stereo not given): the growth is 40.3% (inactive).

With `CCSc1ccc([C@@H]2[C@@H](N)C(=O)N2c2cc(OC)c(OC)c(OC)c2)cc1`, the growth was 60.3% (inactive).

Turning to `Nc1nc2c(c3ncccc13)C(c1ccccc1)Cc1ncccc1-2` (stereo not given), the growth is 71.1% (inactive).
